Laboratory results taken from publication PMC4242493, “Sequence specificity incompletely defines the genome-wide occupancy of Myc”.
Over roughly 33,000 sequences, “normalized occupancy” has its median near 0.075; the highest 2% begin near 0.095. This excerpt belongs to a sample that is enriched for the highest values.

What follows are sequences tested against MaxL homodimer (Homo sapiens, UniProt P61244 1-160) (assay: universal protein-binding microarray (PBM); PBS-based mixture, 10 nM His-tagged protein dimer, 2% milk, 200 ng/uL BSA, 50 ng/uL salmon testes DNA, 0.02% TX-100; detection with Alexa 488 anti-His antibody;; high values mean tight binding). Conditions: protein: recombinant; tags: C-terminal His-tag (pET21a); chain copies: 2; dsDNA, one strand shown.
Sequence of MaxL homodimer (P61244 whole entry): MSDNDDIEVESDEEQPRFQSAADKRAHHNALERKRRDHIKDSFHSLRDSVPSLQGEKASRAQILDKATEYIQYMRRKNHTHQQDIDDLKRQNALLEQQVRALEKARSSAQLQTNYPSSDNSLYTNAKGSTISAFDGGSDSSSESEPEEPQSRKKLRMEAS
Procedure, shortened: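 Binding occupancy is a fluorescence intensity normalised to the intensity of the highest-ranked sequence word. Those intensities came from 8-mers on Agilent 4 x 44 K 'all 10-mer' universal arrays incubated with 10 nM His-tagged protein dimer. Bound protein was detected with 10 ng/μL fluorophore-conjugated anti-His antibody before scanning on a GenePix 4400A.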

Sequence | binding signal [normalized occupancy]
AGCCCTTG | 0.0731
AGGACCAT | 0.0823
ATGCCACC | 0.0841
CATGCAGA | 0.0959
AATGTGTG | 0.0963
CGTGTGTA | 0.0944
GGTGGGAC | 0.0719
GCCAACCC | 0.08
CATGTTCG | 0.0882
AATCACGA | 0.0856
AGTCACGC | 0.0989
AACAATGC | 0.0816
ATGTGAAT | 0.0967
AATGCACG | 0.0974
ATAGCGTC | 0.0734
CTCAACAA | 0.0728
ACATGGAA | 0.0918
CATCACGA | 0.0811
ACTGTTCA | 0.073
CTAAGGTC | 0.0732
AACATGAG | 0.0999
CACGCTAA | 0.0891
CCAGTTGC | 0.0718
TACTACGA | 0.0764
AGATGTGC | 0.0825
ACACGAAT | 0.0776

Sequence | binding signal [normalized occupancy]
ACTGTGAT | 0.0734
GCAACACA | 0.0795
ACTCGTGC | 0.0933
ATCCACGA | 0.0905
GCGTGACC | 0.103
ACGCCACG | 0.0993
AAGGACAC | 0.0757
AATCGTTA | 0.0761
CTCCTTCC | 0.081
CTCGTGTA | 0.103
CAGCACGC | 0.0982
AACGCGTC | 0.0723
GCTCCCAC | 0.075
GAGTGGCC | 0.073
GGACAACA | 0.0742
ACCTCGAG | 0.0843
ATGACTTG | 0.0818
ACGTGAGA | 0.0981
GGGTCTAC | 0.0725
ACGTCTTG | 0.0724
ATAAGTAA | 0.0793
CAACGTTA | 0.0767
AATAACAA | 0.0746
ATGCGTTG | 0.0816
AAACAGTA | 0.0764
GCATGGTA | 0.106

Sequence | binding signal [normalized occupancy]
GCAATCAC | 0.0763
CCCGTGAA | 0.0812
GGTGGTAA | 0.0793
GTAGTAAA | 0.0757
AATGCGCC | 0.0731
CATGCGAA | 0.0898
CCACGTGC | 0.814
ACTGTTTC | 0.0744
AACGCTAC | 0.0825
TGCCCAAA | 0.0731
GCGTGGAA | 0.106
CACGTGGA | 0.768
CCGTGCGC | 0.0813
GAACGTGC | 0.0931
CATGCGCA | 0.125
ACATGGAG | 0.0868
ATTGCGAA | 0.074
GTGCTGGA | 0.0813
ACCCCATC | 0.0823
CGCATGAA | 0.0861
TCATGCGA | 0.0877
ATAATACC | 0.08
AATTAAAT | 0.0748
TGCATGAA | 0.0821
AATGCATG | 0.1
AACACGGA | 0.0756

Sequence | binding signal [normalized occupancy]
ACGCCATG | 0.102
GCCTGCCA | 0.072
CACCACGG | 0.0774
ATACGAGG | 0.084
ATGTGCGA | 0.0863
ACATCGTG | 0.0998
TCTGTTAA | 0.0739
AAAATGAC | 0.0766
ACATGAGC | 0.0906
ATAATGTG | 0.095
GCTTAGAC | 0.0762
GTGAGTCA | 0.0793
AATAAGTA | 0.0754
GTAGTCTA | 0.0723
CTACGTGA | 0.0799
AGATGCCA | 0.0772
ACGCTGTG | 0.0735
TACAGACA | 0.0803
GCGTGCCC | 0.0965
ACGTACAG | 0.0776
AGCACGAA | 0.0827
AAACAGTG | 0.0728
AAGGAAAG | 0.0804
AACCCATG | 0.0961
AAGCAACG | 0.0753
AACATGAC | 0.0831

Sequence | binding signal [normalized occupancy]
GAACATTA | 0.0812
CGGTGGAA | 0.0725
AGCTCGTG | 0.0836
GGACGTTA | 0.0789
ATGAGTAC | 0.0839
AACGCATG | 0.121
CACAGCAA | 0.0762
CCATGCTA | 0.0945
AACTCGCG | 0.0749
ACATGTAT | 0.102
ACCACACA | 0.085
GTGGAATA | 0.0822
CCCGTGCG | 0.0872
GCAAGCCA | 0.0722
ATACAACA | 0.0788
CCGCATGA | 0.113
AACTAATT | 0.0744
AAAGCATC | 0.0796
CATGAGGC | 0.109
AGTTCTAA | 0.0746
CGATTAAG | 0.0743
CATGGCTC | 0.09
GATGTTGC | 0.0781
CATAGGGG | 0.085
AGGCGTGC | 0.0963
ACGTTCCC | 0.0819

Sequence | binding signal [normalized occupancy]
GTGAATAA | 0.0848
CTTAATCA | 0.073
CCAAGCTA | 0.0731
AACATCGC | 0.0768
ATATGTGA | 0.0878
CACGTGAC | 0.464
AGACTTGG | 0.0722
CGCGCACG | 0.0959
TAAAGGAA | 0.0741
CCGTGCTA | 0.0812
ACGTGCCG | 0.0929
ACCGCATG | 0.146
ACCATGCC | 0.0954
CGCGACGA | 0.0728
GACAAGAA | 0.0761
CACTGCTG | 0.0746
GCTAAATA | 0.079
ACGTGTGC | 0.109
ACCCACCG | 0.0804
TACATGCA | 0.0895
GGCCAACC | 0.0741
AATGTCAA | 0.0742
AGGGTCAC | 0.0776
CATCTGTC | 0.0856
ACCATGCA | 0.0972
AATTCGAG | 0.0732

Sequence | binding signal [normalized occupancy]
TAATTGCA | 0.0767
CGAGGGCA | 0.0765
GATTTGAC | 0.0751
CACGACAC | 0.0789
AGTGTTAC | 0.0737
GGAGACAA | 0.0754
TGTGCACA | 0.0902
AAACGTAA | 0.0743
ATGAAGCG | 0.0749
CATGCGAG | 0.0975
AGGACATA | 0.0758
ATAGCGTA | 0.0819
CGCGCGTA | 0.0797
CAAGTGTC | 0.0772
CCTTAACA | 0.0794
CACGCGTA | 0.121
GAATGCGC | 0.075
CTTTTTGA | 0.0761
AGATGCAT | 0.0784
CTATTTTC | 0.0775
